Assay [1] can be described thus: resazurin metabolic signal in HepG2 cells – cell-based, resazurin fluorescence, 24 h, PK04 Diversity Set, profiling panel (AID 1172). Conditions: HepG2 viability, higher = more signal. Background: The colour change of resazurin is a common sign of viable cells or microbes.
Assay [2] can be described thus: budding yeast growth changes without added modifier – OD600, strain BY4716, 24 h, basal condition, primary screen (AID 1173). Conditions: S. cerevisiae BY4716 growth, OD600, 24 h; higher = more signal, called active from +8 up or from −8 down.
Assay [3] in a line: viability profiling in MM1S myeloma cells – cell-based, resazurin fluorescence, basal, 24 h, PK04 Diversity Set, profiling panel (AID 1174). Conditions: higher = more signal, called active from +8 up or from −8 down.
For assay [4], the target named is Dihydroorotate dehydrogenase (quinone), mitochondrial (Plasmodium falciparum (isolate 3D7)) (UniProt Q08210). Put plainly: inhibition of P. falciparum DHODH – biochemical, C-terminal His tag, absorbance 600 nm, primary screen (AID 1175).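 Note: recombinant parasite enzyme with a five histidine tag at its C terminus.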 Conditions: PfDHODH enzyme, DCIP absorbance 600 nm; higher = more signal, called active from +8 up or from −8 down.
Assay [5] can be described thus: inhibition of PAO1 biofilm formation – strain PAO1, LB-PBS medium, absorbance 600 nm, primary screen (AID 1176). Conditions: P. aeruginosa PAO1 growth/biofilm, A600, 12 h; higher = more signal.
The nature of assay [6]: growth modulation of vineyard yeast isolate – strain RM11-1a, OD600, basal, 24 h, primary screen (AID 1177).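 Note: cultures grown under basal conditions with no added stressor.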 Conditions: S. cerevisiae RM11-1a growth, OD600, 24 h; higher = more signal, called active from +8 up or from −8 down.
The nature of assay [7]: growth of efflux-deficient E. coli DRC39 – strain DRC39, OD650, 24 h, E. coli filamentation inducers, primary screen (AID 1178).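 Note: growth measured as culture turbidity by optical density at 650 nm.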 To be noted: E. coli DRC39 acrAB, higher = more signal, called active from +8 up or from −8 down.
Assay [8] is described as follows: growth of efflux-deficient E. coli DRC39 – strain DRC39, OD650, 48 h, E. coli filamentation inducers, primary screen (AID 1179).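 Note: screen aims at cell division blockers that make cells filament.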 To be noted: E. coli DRC39 delta-acrAB growth, higher = more signal, called active from +8 up or from −8 down.
Assay [9] in a line: viability profiling in RPMI8226 myeloma cells – cell-based, resazurin fluorescence, basal, 24 h, PK04 Diversity Set, profiling panel (AID 1180).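 Note: RPMI8826 multiple myeloma cell line at 5000 cells per well.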 To be noted: higher = more signal.
For assay [10], the target named is E3 ubiquitin-protein ligase XIAP (Homo sapiens) (UniProt P98170). Put plainly: small molecules binding XIAP protein – biophysical, small-molecule microarray, fluorescence 635 nm, primary screen (AID 1181).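 Note: score merges 667 nm emission and signal to noise over triplicate slides.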 Conditions: higher = more signal.
For assay [11], the system named is XIP peptide (Xip251-270) binding. Put plainly: XIP fragment 251-270 binding compounds – biochemical, small-molecule microarray, fluorescence 635/667 nm, 0.1 µg/mL protein, primary screen (AID 1182). To be noted: fluorescent protein binding, 635 nm, higher = more signal, called active from +8 up or from −8 down.
Assay [12] has as its system XIP peptide (Xip251-270). Put plainly: compounds binding XIP fragment 251-270 – biochemical, small-molecule microarray, fluorescence 635/667 nm, 0.5 µg/mL protein, primary screen (AID 1183). Conditions: fluorescence 635 nm, higher = more signal.
Assay [13] is described as follows: blood-stage malaria parasite viability loss – strain 3D7, DAPI fluorescence, 100 nL, primary screen (AID 1184).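 Note: parasites grown inside human red blood cells in medium with human serum.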 Conditions: P. falciparum 3D7 growth, 3 d, higher = more signal.
For assay [14], the target named is Homeobox protein Hox-A13 (Mus musculus) (UniProt Q62424). Put plainly: disruptors of Hoxa13 oligonucleotide interaction – biochemical, fluorescence polarization, labeled oligonucleotide, primary screen (AID 1185). To be noted: Hoxa13:DNA binding, 15 min, higher = more signal, called active from +8 up or from −8 down.
Assay [15] is described as follows: blockers of DNA damage checkpoint Chk1 activation – imaging, HeLa, hydroxyurea, phospho-Chk1 antibody, percent positive cells, primary screen (AID 1186). To be noted: hydroxyurea-induced phospho-Chk1 immunofluorescence imaging, higher = more signal.
Assay [16] in a line: blockers of DNA damage checkpoint Chk1 activation – imaging, HeLa, hydroxyurea, phospho-Chk1 nuclear intensity, primary screen (AID 1187). Conditions: hydroxyurea-induced phospho-Chk1 immunofluorescence imaging, higher = more signal.

Results on 9 compounds are retold here after PubChem BioAssay.

Active and inactive are the calls of the source. Unless noted, the rule behind the calls is not given here.

Dihydroorotate dehydrogenase (quinone), mitochondrial (Plasmodium falciparum (isolate 3D7)), sequence (Q08210 whole entry, looked up): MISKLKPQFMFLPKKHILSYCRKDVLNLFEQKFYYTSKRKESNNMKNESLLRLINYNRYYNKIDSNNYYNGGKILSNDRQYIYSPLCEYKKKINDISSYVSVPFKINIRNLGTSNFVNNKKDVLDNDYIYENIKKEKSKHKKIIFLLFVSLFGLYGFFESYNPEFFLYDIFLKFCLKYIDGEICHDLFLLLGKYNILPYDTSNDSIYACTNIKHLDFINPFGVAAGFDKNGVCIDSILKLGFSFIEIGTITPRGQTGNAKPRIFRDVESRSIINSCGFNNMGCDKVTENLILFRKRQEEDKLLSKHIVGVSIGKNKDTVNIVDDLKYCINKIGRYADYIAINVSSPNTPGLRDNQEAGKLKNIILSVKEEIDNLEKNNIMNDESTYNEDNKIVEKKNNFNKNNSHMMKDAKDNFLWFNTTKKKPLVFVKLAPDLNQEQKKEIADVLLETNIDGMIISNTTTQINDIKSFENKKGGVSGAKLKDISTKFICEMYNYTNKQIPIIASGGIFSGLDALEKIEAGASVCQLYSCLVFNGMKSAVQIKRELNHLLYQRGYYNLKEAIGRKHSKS
E3 ubiquitin-protein ligase XIAP (Homo sapiens), sequence (P98170 whole entry, looked up, the tested form may be a part): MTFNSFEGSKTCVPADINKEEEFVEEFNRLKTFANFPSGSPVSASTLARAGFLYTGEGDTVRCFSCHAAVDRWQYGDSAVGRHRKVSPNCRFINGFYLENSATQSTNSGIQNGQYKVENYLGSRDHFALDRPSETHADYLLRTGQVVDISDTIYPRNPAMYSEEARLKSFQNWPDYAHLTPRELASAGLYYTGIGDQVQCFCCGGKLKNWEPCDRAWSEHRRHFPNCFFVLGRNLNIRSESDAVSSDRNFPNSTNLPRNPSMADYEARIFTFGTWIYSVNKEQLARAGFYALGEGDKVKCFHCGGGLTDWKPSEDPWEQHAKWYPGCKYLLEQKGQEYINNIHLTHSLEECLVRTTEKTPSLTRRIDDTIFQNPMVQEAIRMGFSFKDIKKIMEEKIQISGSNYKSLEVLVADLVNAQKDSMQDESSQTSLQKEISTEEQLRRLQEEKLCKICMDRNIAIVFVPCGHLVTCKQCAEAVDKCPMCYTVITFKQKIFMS
Homeobox protein Hox-A13 (Mus musculus), sequence (Q62424 whole entry, looked up): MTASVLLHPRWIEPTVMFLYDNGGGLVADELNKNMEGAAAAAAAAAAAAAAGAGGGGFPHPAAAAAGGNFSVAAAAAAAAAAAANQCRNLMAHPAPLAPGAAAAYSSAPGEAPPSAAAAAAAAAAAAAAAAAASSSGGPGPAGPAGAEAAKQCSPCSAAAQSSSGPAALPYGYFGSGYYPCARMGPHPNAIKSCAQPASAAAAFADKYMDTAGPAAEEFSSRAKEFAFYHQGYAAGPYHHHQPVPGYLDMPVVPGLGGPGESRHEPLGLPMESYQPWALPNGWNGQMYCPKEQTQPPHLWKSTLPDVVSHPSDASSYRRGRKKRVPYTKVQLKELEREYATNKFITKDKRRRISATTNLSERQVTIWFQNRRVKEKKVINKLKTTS

Regarding `CC(C)(C)N1CC=CC23O[C@@H]4C=CCOC(=O)[C@@H]4[C@H]2C(=O)N(CCO)[C@@H]3C1=O` (some centres undefined), the z-score in assay [1] is -0.237; in assay [2], 0.377 (inactive); in assay [3], -0.0504 (inactive); in assay [5], -0.994 (inactive); in assay [6] it was 0.0505 (inactive); in assay [7], 0.0531 (inactive). In addition, the z-score is -0.147 (inactive) in assay [8]; -0.167 in assay [9]; 0.885 in assay [13]; -3.33 (inactive) in assay [14]; 0.121 (inactive) in [15]; -0.307 (inactive) in assay [16]. In addition, the composite z-score in assay [4] was -0.0529 (inactive); in assay [10], -0.0969; in assay [11] it was 0.218 (inactive); in assay [12], 0.57.

With `CC(C)C[C@@H]1NC(=O)[C@@]23C(=O)N[C@@H](Cc4ccccc4)C2[C@H](C)[C@@]2(C)O[C@H]2C3/C=C/C/C=C\CNC(=O)CNC1=O` (some centres undefined), the z-score in assay [1] was -0.62; in assay [2] it was -1.68 (inactive); in assay [3], 0.308 (inactive); in assay [5], 0.437 (inactive); in assay [6] it was -0.773 (inactive); in assay [7], -0.229 (inactive). The z-score was -0.911 (inactive) in [8]; -0.139 in assay [9]; -0.59 in assay [13]; -5.87 (inactive) in [14]; 0.312 (inactive) in assay [15]; -0.0422 (inactive) in assay [16]. Moreover, the composite z-score in assay [4] was -0.658 (inactive); in assay [10], -0.105; in assay [11], 0.533 (inactive); in assay [12], 0.58.

Take `CC1CC/C=C\[C@H]2OC34C=CCN(c5ccc(Cl)cc5)C(=O)[C@H]3N(CCCCCCO)C(=O)[C@]4(C)C2C(=O)O1` (some centres undefined): the z-score in assay [1] was 0.25; in [2] it was -0.257 (inactive); in assay [3], 0.722 (inactive); in assay [5], -0.801 (inactive); in assay [6], 0.268 (inactive); in assay [7], 0.251 (inactive). Besides, the z-score is 0.732 (inactive) in [8]; 0.485 in assay [9]; 0.955 in assay [13]; -5.35 (inactive) in assay [14]; -0.517 (inactive) in [15]; -0.187 (inactive) in [16]. Moreover, the composite z-score in assay [4] was -1.1 (inactive); in [10], 1.65; in [11], 0.675 (inactive); in [12], 0.265.

`[N-]=[N+]=Nc1ccccc1[C@H]1OC(c2ccc(OCCCO)cc2)=N[C@@]1(Cc1ccccc1)C(=O)NCC(O)CO` (some centres undefined): the z-score in assay [1] is 1.21; in assay [2], -1.65 (inactive); in [3] it was -1.21 (inactive); in assay [5], -1.08 (inactive); in [6], 0.972 (inactive); in [7] it was 0.413 (inactive). In addition, the z-score in assay [8] was 0.318 (inactive); in [9], -1.28; in [13] it was -1.84; in assay [14] it was -4.34 (inactive); in [15], 0.0068 (inactive); in assay [16], 0.251 (inactive). Also, the composite z-score in [4] is -0.0513 (inactive); in [10] it was 0.0487; in assay [11], 0.448 (inactive); in assay [12] it was 0.536.

As to `O=C1O[C@@H](c2ccccc2)[C@@H](c2ccccc2)N2[C@@H](c3ccc(OCCO)cc3)[C@]3(C(=O)Nc4ccc(C#CC5(O)CCCCCC5)cc43)[C@@H](C(=O)O)[C@H]12`, the z-score is -0.253 in [1]; -0.431 (inactive) in assay [2]; 1.12 (inactive) in assay [3]; 1.27 (inactive) in [5]; 3.11 (inactive) in assay [6]; 0.876 (inactive) in assay [7]. Moreover, the z-score in assay [8] is 1.06 (inactive); in [9], -0.121; in assay [13], -0.0628; in assay [14], -6.03 (inactive); in [15], -0.167 (inactive); in assay [16], 0.0604 (inactive). In addition, the composite z-score was -2.17 (inactive) in assay [4], -0.148 in [10], 2.23 (inactive) in [11] and 0.688 in [12].

For `Cc1ccc(S[C@]2(C(=O)NCCCN(C)C)CC(=O)N(C3Cc4ccccc4C3)[C@@H]2c2ccc(CO)cc2I)cc1`, the z-score in assay [1] is -0.595; in assay [2], -3.43 (inactive); in [3], -2.99 (inactive); in assay [5] it was 0.531 (inactive); in assay [6], 0.609 (inactive); in [7] it was -0.605 (inactive). In addition, the z-score in assay [8] is -0.623 (inactive); in assay [9], -2.37; in assay [13], -0.235; in assay [14] it was -3.61 (inactive); in assay [15] it was 0.721 (inactive); in assay [16], 0.848 (inactive). In addition, the composite z-score was 0.505 (inactive) in assay [4], -0.0999 in [10], -0.261 (inactive) in [11] and 0.315 in [12].

`CC(C)N1C(=O)c2ccccc2[C@@H](C(=O)NCC(F)(F)F)[C@@H]1c1ccc(CO)cc1`: the z-score in assay [1] is 0.4; in [2], -0.102 (inactive); in assay [3] it was 0.0516 (inactive); in [5], -0.0807 (inactive); in assay [6], 0.436 (inactive); in assay [7] it was -0.196 (inactive). Further, the z-score is -0.484 (inactive) in assay [8]; 0.236 in [9]; 0.872 in assay [13]; -1.73 (inactive) in [14]; 0.0626 (inactive) in [15]; 0.11 (inactive) in assay [16]. The composite z-score is -0.262 (inactive) in [4], -0.111 in assay [10], -0.258 (inactive) in assay [11] and -0.245 in [12].

Turning to `O=C(NCc1ccccc1)[C@@H]1c2ccccc2C(=O)N(Cc2cc(C(F)(F)F)cc(C(F)(F)F)c2)[C@H]1c1ccc(CO)cc1`, the z-score was -0.527 in assay [1]; -0.247 (inactive) in assay [2]; 0.3 (inactive) in assay [3]; 0.338 (inactive) in [5]; 1.06 (inactive) in assay [6]; 0.324 (inactive) in [7]. Also, the z-score in assay [8] was 0.0181 (inactive); in assay [9], 1.03; in assay [13] it was -1.2; in [14], -3.95 (inactive); in assay [15], -0.0537 (inactive); in assay [16], -0.101 (inactive). The composite z-score in assay [4] was 0.819 (inactive); in [10], -0.147; in assay [11], 0.722 (inactive); in [12] it was 0.221.

With `O=C(NCC(O)CO)[C@@]1(CCS(=O)(=O)c2ccccc2)N=C(c2ccc(OCCCO)cc2)O[C@H]1c1ccccc1` (some centres undefined), the z-score in assay [1] is -0.748; in assay [2], -0.386 (inactive); in [3] it was -0.133 (inactive); in [5], 0.618 (inactive); in assay [6] it was -0.707 (inactive); in assay [7] it was 0.107 (inactive). The z-score was -0.618 (inactive) in assay [8]; -0.195 in assay [9]; -2.02 in assay [13]; -4.76 (inactive) in assay [14]; -0.579 (inactive) in assay [15]; -0.282 (inactive) in [16]. Moreover, the composite z-score was -0.637 (inactive) in assay [4], 0.0341 in [10], 2.08 (inactive) in [11] and 0.0777 in assay [12].
